We go through five compounds from PubChem BioAssay.

Calls of active or inactive are those of the source. Unless noted, the rule behind the calls is not given here.

The nature of assay [1]: compounds binding Alexa647 anti-His antibody – biochemical, small-molecule microarray, 635 nm fluorescence, artefact control for SMM control protein annotation, primary screen (AID 1128).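 Note: score merges feature fluorescence with signal-to-noise for each printed compound spot.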 Particulars: higher = more signal.
Assay [2] deals with Human papillomavirus type 1a E7 protein (residues 1-88). Briefly: HPV1a E7 small-molecule binders, primary screen, biochemical, small-molecule microarray, residues 1-88, 635 nm (AID 1129). The conditions noted are these: small-molecule microarray binding, fluorescence 635 nm; higher = more signal.
The target of assay [3] is Focal adhesion kinase 1 (Homo sapiens) (UniProt Q05397). Briefly: PTK2 protein binding on printed compound slides – biochemical, small-molecule microarray, 635/667 nm fluorescence, BSA, DTT, primary screen (AID 1130).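 Note: composite of spot emission at 667 nm and signal to noise over triplicate slides.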 Particulars: 635 nm fluorescence, higher = more signal.
Sequence of Focal adhesion kinase 1 (Homo sapiens) (Q05397 whole entry, looked up): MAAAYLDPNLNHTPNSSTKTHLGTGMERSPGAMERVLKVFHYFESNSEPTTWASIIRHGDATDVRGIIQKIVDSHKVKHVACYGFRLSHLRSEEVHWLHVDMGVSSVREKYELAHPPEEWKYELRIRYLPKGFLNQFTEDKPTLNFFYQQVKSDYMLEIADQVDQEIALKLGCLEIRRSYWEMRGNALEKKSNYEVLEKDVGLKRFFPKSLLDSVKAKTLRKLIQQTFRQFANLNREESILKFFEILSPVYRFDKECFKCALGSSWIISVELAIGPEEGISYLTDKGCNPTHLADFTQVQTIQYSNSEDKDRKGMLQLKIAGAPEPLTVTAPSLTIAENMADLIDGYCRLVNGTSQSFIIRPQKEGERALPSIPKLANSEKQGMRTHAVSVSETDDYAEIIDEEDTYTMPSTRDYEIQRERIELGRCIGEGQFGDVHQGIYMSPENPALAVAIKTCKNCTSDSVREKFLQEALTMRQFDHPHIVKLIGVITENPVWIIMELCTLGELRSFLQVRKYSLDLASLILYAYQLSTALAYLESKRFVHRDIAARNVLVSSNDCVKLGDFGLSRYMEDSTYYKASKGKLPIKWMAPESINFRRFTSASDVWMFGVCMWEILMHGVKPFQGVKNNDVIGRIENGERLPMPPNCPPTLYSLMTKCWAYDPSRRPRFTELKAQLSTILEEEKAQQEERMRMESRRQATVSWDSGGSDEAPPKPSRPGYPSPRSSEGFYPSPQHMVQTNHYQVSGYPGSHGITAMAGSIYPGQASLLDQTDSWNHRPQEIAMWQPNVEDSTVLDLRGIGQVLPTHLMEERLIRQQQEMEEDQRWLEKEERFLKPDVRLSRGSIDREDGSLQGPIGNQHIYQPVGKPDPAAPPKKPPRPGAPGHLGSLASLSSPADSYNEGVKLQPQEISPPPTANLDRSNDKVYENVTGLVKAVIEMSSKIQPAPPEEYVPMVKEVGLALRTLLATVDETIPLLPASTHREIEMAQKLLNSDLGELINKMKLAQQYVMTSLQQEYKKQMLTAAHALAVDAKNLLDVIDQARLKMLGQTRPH
Assay [4] concerns Fibrinogen (Alexa647-labelled). Briefly: Alexa647-fibrinogen binding to printed small molecules – biochemical, small-molecule microarray, 635/667 nm fluorescence, artefact control for SMM control-protein annotation, profiling panel (AID 1131).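 Note: z-score merges 667 nm fluorescence with per-spot signal-to-noise over triplicate slides.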 Particulars: fibrinogen-A647 binding fluorescence, higher = more signal.
Assay [5] addresses Follistatin (Homo sapiens) (UniProt P19883). Briefly: FST protein binding to printed compounds – biochemical, small-molecule microarray, 635/667 nm fluorescence, primary screen (AID 1132). Particulars: 635 nm fluorescence, higher = more signal.
Assay [6] has as its target Fibroblast growth factor 2 (Homo sapiens) (UniProt P09038). Briefly: basic fibroblast growth factor binding to printed compounds – biochemical, small-molecule microarray, 635/667 nm fluorescence, primary screen (AID 1133). Particulars: FGF2, fluorescence 635/667, higher = more signal.
Assay [7] can be described thus: JC-1 mitochondrial potential readout, lung cancer cells – cell-based, A549, JC-1 fluorescence, basal, 24 h, 100 nL, profiling panel (AID 1138).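 Note: A549 lung adenocarcinoma cells under basal conditions with no added stimulus; test concentration not given here.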 The conditions noted are these: higher = more signal.
Assay [8] concerns Lefty1. Briefly: Lefty1 protein binding to printed compounds – biochemical, small-molecule microarray, 635/667 nm fluorescence, primary screen (AID 1139). The conditions noted are these: fluorescence 635/667, higher = more signal.
The subject of assay [9] is wheat germ agglutinin (Triticum aestivum), Alexa647-labelled. Briefly: Alexa647-WGA lectin binding to printed small molecules – biochemical, small-molecule microarray, 635/667 nm fluorescence, artefact control for SMM control-protein annotation, profiling panel (AID 1140).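 Note: score merges 667 nm feature emission with signal to noise over triplicate slides.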 Particulars: WGA-A647 binding, 635 nm fluorescence, higher = more signal.
The target of assay [10] is Luciferin 4-monooxygenase (Photinus pyralis) (UniProt P08659). Briefly: inhibition of purified Photinus pyralis luciferase – biochemical, luminescence, purified enzyme, 2006 set, primary screen (AID 1141).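 Note: cell-free assay with purified firefly luciferase at 100 ng per well in PBS; test concentration not given here.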 The conditions noted are these: purified firefly luciferase, SteadyGlo luminescence, 30 min; higher = more signal, called active from +8 up or from −8 down.
Sequence of Luciferin 4-monooxygenase (Photinus pyralis) (P08659 whole entry, looked up): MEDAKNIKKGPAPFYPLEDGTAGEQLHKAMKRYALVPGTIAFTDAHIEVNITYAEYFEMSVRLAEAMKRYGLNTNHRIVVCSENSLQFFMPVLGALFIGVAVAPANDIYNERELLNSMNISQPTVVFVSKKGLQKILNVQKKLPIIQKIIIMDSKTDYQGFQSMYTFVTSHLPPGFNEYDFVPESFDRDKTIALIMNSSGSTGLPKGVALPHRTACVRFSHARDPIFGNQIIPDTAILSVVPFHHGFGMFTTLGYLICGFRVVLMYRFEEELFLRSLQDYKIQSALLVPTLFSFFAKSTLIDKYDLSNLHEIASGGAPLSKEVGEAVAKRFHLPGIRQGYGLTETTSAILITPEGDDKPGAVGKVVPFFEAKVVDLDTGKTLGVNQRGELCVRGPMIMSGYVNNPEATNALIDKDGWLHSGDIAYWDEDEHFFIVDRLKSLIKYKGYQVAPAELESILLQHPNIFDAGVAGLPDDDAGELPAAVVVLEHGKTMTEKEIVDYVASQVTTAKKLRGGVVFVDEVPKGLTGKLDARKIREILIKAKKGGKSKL
The test system of assay [11] is Wnt5a (protein binding on small-molecule microarray). Briefly: small molecules binding Wnt5a protein – biophysical, small-molecule microarray, 635/667 nm fluorescence, primary screen (AID 1142).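 Note: fluorescence read at 667 nm with signal to noise per printed feature.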 The conditions noted are these: 635 nm fluorescence, higher = more signal.
The nature of assay [12]: ATP-based viability of Huh7 replicon cells – cell-based, CellTiter-Glo luminescence, basal, 48 h, cytotoxicity control for HCV replication inhibitor project, primary screen (AID 1143).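 Note: Huh7 hepatoma cells carrying a hepatitis C replication reporter with no stimulus; test concentration not given here.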 The conditions noted are these: higher = more signal, called active from +8 up or from −8 down.
The nature of assay [13]: Pseudomonas biofilm growth suppression – PAO1 strain, BacTiter-Glo luminescence, LB-PBS, primary screen (AID 1144). The conditions noted are these: P. aeruginosa PAO1 biofilm, 12 h, higher = more signal.
The nature of assay [14]: basal CRE-LacZ reporter activity in PC12 – cell-based, unstimulated, primary screen (AID 1145). Particulars: no forskolin, luminescence, 4.5 h, higher = more signal, called active from +8 up or from −8 down.
The nature of assay [15]: forskolin-driven CRE-LacZ activity in PC12 – cell-based, CRE-LacZ reporter, forskolin-stimulated, primary screen (AID 1146).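 Note: PC12 cells with 6xCRE LacZ reporter stimulated by forskolin 10 µM; beta-galactosidase reporter signal reflecting CREB driven transcription.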 Particulars: luminescence, 4.5 h, higher = more signal, called active from +8 up or from −8 down.
Assay [16] concerns the target Streptavidin (Streptomyces avidinii) (UniProt P22629). Briefly: compounds binding control protein streptavidin – biophysical, small-molecule microarray, 635/667 nm fluorescence, artefact control for SMM compound annotation, primary screen (AID 1147).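 Note: signal reflects streptavidin binding to arrayed compounds as a control protein.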 The conditions noted are these: higher = more signal.
Assay [17] can be described thus: probe aInhba binding on compound microarray – biochemical, small-molecule microarray, 635/667 nm fluorescence, primary screen (AID 1148).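 Note: score merges 667nm spot fluorescence with signal-to-noise for antibody binding to printed compounds.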 Particulars: higher = more signal.
The target of assay [18] is Torsin-1A (Homo sapiens) (UniProt O14656). Briefly: TOR1A wild-type binding on microarray – cell lysate, small-molecule microarray, lysate, 635/667 nm, primary screen (AID 1149). The conditions noted are these: COS7 hTOR1A-WT lysate, 635 nm fluorescence, higher = more signal.
Sequence of Torsin-1A (Homo sapiens) (O14656 whole entry, looked up): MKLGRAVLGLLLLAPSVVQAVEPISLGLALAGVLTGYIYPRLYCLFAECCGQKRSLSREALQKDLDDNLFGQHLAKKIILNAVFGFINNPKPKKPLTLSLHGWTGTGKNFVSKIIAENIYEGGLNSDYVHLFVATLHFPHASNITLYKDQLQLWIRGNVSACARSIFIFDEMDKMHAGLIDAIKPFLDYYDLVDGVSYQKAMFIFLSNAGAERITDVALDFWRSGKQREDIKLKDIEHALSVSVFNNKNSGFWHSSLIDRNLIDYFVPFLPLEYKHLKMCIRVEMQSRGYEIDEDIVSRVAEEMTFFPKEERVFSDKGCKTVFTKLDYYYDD
The target is the same in assay [19]. Briefly: torsin A mutant lysate binding on microarrays – cell lysate, small-molecule microarray, COS7 lysate, 635/667 nm fluorescence, primary screen (AID 1150).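 Note: score pools 667 nm emission and signal to noise measuring lysate protein binding.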 Particulars: COS7 hTOR1A mutant lysate, 635 nm fluorescence, higher = more signal.
In assay [20] the test system is Sonic hedgehog protein (Shh). Briefly: Sonic hedgehog microarray binding compounds – biochemical, small-molecule microarray, 635/667 nm fluorescence, primary screen (AID 1151).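 Note: Shh protein binding to compounds spotted on small-molecule microarray slides; score combines spot fluorescence intensity with signal-to-noise across triplicate slides.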 Particulars: 635 nm fluorescence, higher = more signal.

Sequence of Fibroblast growth factor 2 (Homo sapiens) (P09038 whole entry, looked up): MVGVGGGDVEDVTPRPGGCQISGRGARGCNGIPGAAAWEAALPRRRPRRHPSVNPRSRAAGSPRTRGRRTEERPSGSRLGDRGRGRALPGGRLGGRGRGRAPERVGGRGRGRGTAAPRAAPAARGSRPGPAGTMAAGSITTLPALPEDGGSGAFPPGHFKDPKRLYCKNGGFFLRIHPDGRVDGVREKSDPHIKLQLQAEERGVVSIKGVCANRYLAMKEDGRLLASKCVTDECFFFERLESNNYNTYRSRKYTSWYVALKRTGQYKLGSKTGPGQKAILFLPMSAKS
Sequence of Streptavidin (Streptomyces avidinii) (P22629 whole entry, looked up): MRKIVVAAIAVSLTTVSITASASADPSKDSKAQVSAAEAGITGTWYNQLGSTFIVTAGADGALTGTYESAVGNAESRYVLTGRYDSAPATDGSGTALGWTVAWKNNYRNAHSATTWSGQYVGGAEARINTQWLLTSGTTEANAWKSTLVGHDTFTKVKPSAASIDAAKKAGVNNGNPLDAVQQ
Sequence of Follistatin (Homo sapiens) (P19883 whole entry, looked up): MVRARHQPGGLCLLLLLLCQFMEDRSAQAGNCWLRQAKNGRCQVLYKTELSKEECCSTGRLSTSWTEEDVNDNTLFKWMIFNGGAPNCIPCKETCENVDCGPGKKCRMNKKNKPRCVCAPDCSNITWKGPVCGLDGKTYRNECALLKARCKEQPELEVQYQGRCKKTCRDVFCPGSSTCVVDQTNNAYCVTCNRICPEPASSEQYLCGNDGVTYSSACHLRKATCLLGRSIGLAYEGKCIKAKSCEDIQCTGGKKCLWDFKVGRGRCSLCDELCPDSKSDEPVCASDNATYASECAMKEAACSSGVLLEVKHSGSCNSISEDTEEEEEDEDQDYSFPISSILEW

Consider `CO[C@H]1O[C@H](CO)[C@@H](OC(=O)c2ccc(Br)cc2)[C@@H]2OC(=O)[C@@H](Cc3ccc4ccccc4c3)C/C=C/C[C@H](Cc3ccc4ccccc4c3)C(=O)O[C@@H]12`, for which the composite z-score in assay [1] is 1.4; in assay [2], 1.2; in [3], 0.337; in [4], -0.216; in [5] it was 0.395; in [6], -0.311. Further, the composite z-score in assay [8] was -0.345; in assay [9], 0.691; in [11], 0.18; in [16], 0.48; in assay [17] it was -0.103; in assay [18] it was 0.0121. Moreover, the results for the composite z-score in assay [19] and in [20] were 0.625 and -0.219, respectively. Also, the z-score is 1.59 in [7]; -1.28 (inactive) in [10]; -2.88 (inactive) in assay [12]; 0.4 (inactive) in assay [13]; 0.139 (inactive) in assay [14]; -0.433 (inactive) in [15].

As for `COc1cc2c(cc1OC)CN(C(=O)[C@@H]1[C@H]3C(=O)O[C@H](c4ccccc4)[C@H](c4ccccc4)N3[C@H](c3ccccc3OCCO)[C@@]13C(=O)Nc1ccc(C#CC4(O)CCCCCC4)cc13)CC2`, the composite z-score was 1.57 in [1]; 1.17 in assay [2]; -0.0242 in assay [3]; 0.787 in [4]; 0.954 in assay [5]; 0.513 in assay [6]. The composite z-score is 0.895 in assay [8]; 0.9 in assay [9]; 0.0109 in [11]; 0.445 in assay [16]; -0.0523 in [17]; 0.825 in assay [18]. Also, the composite z-score in assay [19] was 0.827; in assay [20], 0.791. Also, the z-score is -0.825 in [7]; -0.877 (inactive) in assay [10]; -2.91 (inactive) in [12]; -0.0135 (inactive) in assay [13]; -0.788 (inactive) in [14]; -0.749 (inactive) in assay [15].

As for `NCCCCCCNC(=O)[C@@H]1C[C@@H]2C(=O)N3CCC[C@H]3C(=O)N2[C@@H]1c1ccc(O)cc1`, the composite z-score in assay [1] was found to be 0.508; in assay [2], 1.18; in [3], 0.439; in assay [4] it was 0.578; in [5], 1.41; in [6], 1.29. In addition, the composite z-score in assay [8] was 1.25; in assay [9], 0.636; in assay [11], 0.236; in assay [16], 1.01; in assay [17], -0.323; in assay [18], 0.592. In addition, the composite z-score in [19] was 0.513; in [20], 2. Further, the z-score was 0.37 in assay [7]; -0.284 (inactive) in assay [10]; -0.118 (inactive) in [12]; -0.515 (inactive) in assay [13]; 0.826 (inactive) in assay [14]; -0.615 (inactive) in assay [15].

With `CC(C)NC(=O)[C@@]1(C)c2ccccc2C(=O)N(C(C)C)[C@H]1c1ccc(CO)cc1`, the composite z-score was -0.398 in assay [1]; -0.259 in assay [2]; 0.0394 in [3]; -0.66 in assay [4]; -0.75 in assay [5]; -0.516 in assay [6]. Besides, the composite z-score was -1.05 in assay [8]; -0.465 in assay [9]; -0.79 in assay [11]; -1.35 in assay [16]; -0.197 in [17]; -3.17 in assay [18]. For the same compound, the composite z-score was -2.55 in [19] and 0.133 in assay [20]. Further, the z-score in assay [7] is -0.413; in [10] it was -0.682 (inactive); in assay [12] it was 0.0942 (inactive); in [13], -0.272 (inactive); in assay [14] it was 0.0924 (inactive); in [15] it was 0.626 (inactive).

Regarding `[N-]=[N+]=Nc1ccccc1[C@@H]1OC(c2ccc(OCCCO)cc2)=N[C@]1(CCS(=O)(=O)c1ccccc1)C(=O)NCCN1CCOCC1`, the composite z-score in [1] was 0.903; in assay [2], 1.28; in assay [3] it was -0.018; in [4], 0.962; in assay [5] it was 1.14; in assay [6], -0.29. Moreover, the composite z-score was 0.393 in assay [8]; 1.04 in assay [9]; 0.391 in assay [11]; 0.637 in [16]; 0.109 in [17]; 1.13 in assay [18]. The composite z-score is 1.15 in [19] and -0.252 in [20]. For the same compound, the z-score was -0.377 in [7]; -8.81 (active) in assay [10]; -4.79 (inactive) in assay [12]; -0.124 (inactive) in assay [13]; 0.549 (inactive) in assay [14]; -1.18 (inactive) in [15].
